# In PMC5540273 (PLoS ONE, 2017):
# Assays:
# Conditions in all cases: concentration: 1 μM, replicates: in singlicate; n = 1
# PIKFYVE = test system: PIKFYVE
# PIM1 = test system: PIM1
# PIM2 = test system: PIM2
# PIM3 = test system: PIM3
# PIP5K1A = test system: PIP5K1A
# PIP5K1C = test system: PIP5K1C
# PIP5K2B = test system: PIP5K2B
# PIP5K2C = test system: T1, PIP5K2C
# T1 construct: gene PIP4K2C
# PKAC-alpha = test system: T2, PKAC-alpha
# T2 construct: gene PRKACA
# PKAC-beta = test system: T3, PKAC-beta
# T3 construct: gene PRKACB
# PKMYT1 = test system: PKMYT1
# PKN1 = test system: PKN1
# PKN2 = test system: PKN2
# PLK1 = test system: PLK1
# PLK2 = test system: PLK2
# PLK3 = test system: PLK3
# PLK4 = test system: PLK4
# PRKCD = test system: PRKCD
# PRKCE = test system: PRKCE
# PRKCH = test system: PRKCH
# 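Also: KINOMEscan kinase panel screen.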
compound,measurement,setting,value
Cl.Oc1cccc(Nc2ccnc3cc(-c4ccncc4)ccc23)c1 [GW494601],%Inh,PIKFYVE,44%
same,%Inh,PIM1,28%
same,%Inh,PIM2,0%
same,%Inh,PIM3,0%
same,%Inh,PIP5K1A,35%
same,%Inh,PIP5K1C,75%
same,%Inh,PIP5K2B,9%
same,%Inh,PIP5K2C,85%
same,%Inh,PKAC-alpha,0%
same,%Inh,PKAC-beta,0%
same,%Inh,PKMYT1,63%
same,%Inh,PKN1,0%
same,%Inh,PKN2,0%
same,%Inh,PLK1,30%
same,%Inh,PLK2,0%
same,%Inh,PLK3,0%
same,%Inh,PLK4,25%
same,%Inh,PRKCD,0%
same,%Inh,PRKCE,7%
same,%Inh,PRKCH,0%
CCn1cnc2c(N)ncnc21 [GW345098],%Inh,PIKFYVE,0%
same,%Inh,PIM1,0%
same,%Inh,PIM2,0%
same,%Inh,PIM3,0%
same,%Inh,PIP5K1A,0%
same,%Inh,PIP5K1C,0%
same,%Inh,PIP5K2B,0%
same,%Inh,PIP5K2C,0%
same,%Inh,PKAC-alpha,8%
same,%Inh,PKAC-beta,14%
same,%Inh,PKMYT1,5%
same,%Inh,PKN1,20%
same,%Inh,PKN2,0%
same,%Inh,PLK1,0%
same,%Inh,PLK2,7%
same,%Inh,PLK3,18%
same,%Inh,PLK4,27%
same,%Inh,PRKCD,0%
same,%Inh,PRKCE,18%
same,%Inh,PRKCH,9%
COc1ccc(CNC(=O)NC2CCN(c3ccnc(Nc4ccc(OC)cc4)n3)C2)cc1 (stereo not drawn) [GSK1379727],%Inh,PIKFYVE,29%
same,%Inh,PIM1,0%
same,%Inh,PIM2,0%
same,%Inh,PIM3,0%
same,%Inh,PIP5K1A,0%
same,%Inh,PIP5K1C,57%
same,%Inh,PIP5K2B,4%
same,%Inh,PIP5K2C,33%
same,%Inh,PKAC-alpha,0%
same,%Inh,PKAC-beta,0%
same,%Inh,PKMYT1,2%
same,%Inh,PKN1,0%
same,%Inh,PKN2,0%
same,%Inh,PLK1,0%
same,%Inh,PLK2,0%
same,%Inh,PLK3,0%
same,%Inh,PLK4,0%
same,%Inh,PRKCD,0%
same,%Inh,PRKCE,15%
same,%Inh,PRKCH,17%
COc1cc2c(cc1OC[C@@H](O)CO)ncc1c3ccc(C#N)cc3[nH]c21,%Inh,PIKFYVE,56%
same,%Inh,PIM1,0%
same,%Inh,PIM2,81%
same,%Inh,PIM3,35%
same,%Inh,PIP5K1A,38%
same,%Inh,PIP5K1C,47%
same,%Inh,PIP5K2B,42%
same,%Inh,PIP5K2C,76%
same,%Inh,PKAC-alpha,0%
same,%Inh,PKAC-beta,0%
same,%Inh,PKMYT1,0%
same,%Inh,PKN1,0%
same,%Inh,PKN2,33%
same,%Inh,PLK1,0%
same,%Inh,PLK2,0%
same,%Inh,PLK3,0%
same,%Inh,PLK4,9%
same,%Inh,PRKCD,5%
same,%Inh,PRKCE,62%
same,%Inh,PRKCH,0%
CN(C(=O)c1ccc(-c2cc(-c3c[nH]nc3-c3ccccn3)ccn2)cc1)C1CCOCC1 [GW810083],%Inh,PIKFYVE,40%
same,%Inh,PIM1,0%
same,%Inh,PIM2,0%
same,%Inh,PIM3,0%
same,%Inh,PIP5K1A,0%
same,%Inh,PIP5K1C,31%
same,%Inh,PIP5K2B,0%
same,%Inh,PIP5K2C,49%
same,%Inh,PKAC-alpha,0%
same,%Inh,PKAC-beta,0%
same,%Inh,PKMYT1,4%
same,%Inh,PKN1,0%
same,%Inh,PKN2,0%
same,%Inh,PLK1,0%
same,%Inh,PLK2,0%
same,%Inh,PLK3,0%
same,%Inh,PLK4,2%
same,%Inh,PRKCD,24%
same,%Inh,PRKCE,4%
same,%Inh,PRKCH,0%
O=C(NCCNc1ccnc(Nc2ccc(F)cc2)n1)Nc1ccccc1F [GSK1379880],%Inh,PIKFYVE,0%
same,%Inh,PIM1,0%
same,%Inh,PIM2,0%
same,%Inh,PIM3,0%
same,%Inh,PIP5K1A,0%
same,%Inh,PIP5K1C,24%
same,%Inh,PIP5K2B,0%
same,%Inh,PIP5K2C,38%
same,%Inh,PKAC-alpha,8%
same,%Inh,PKAC-beta,0%
same,%Inh,PKMYT1,9%
same,%Inh,PKN1,0%
same,%Inh,PKN2,0%
same,%Inh,PLK1,100%
same,%Inh,PLK2,0%
same,%Inh,PLK3,0%
same,%Inh,PLK4,0%
same,%Inh,PRKCD,0%
same,%Inh,PRKCE,0%
same,%Inh,PRKCH,0%
COc1cc(Nc2nccc(N3CCC(NC(=O)c4cccc(NC(C)=O)c4)C3)n2)cc(OC)c1OC (stereo not drawn) [GSK1379754],%Inh,PIKFYVE,0%
same,%Inh,PIM1,0%
same,%Inh,PIM2,0%
same,%Inh,PIM3,0%
same,%Inh,PIP5K1A,0%
same,%Inh,PIP5K1C,45%
same,%Inh,PIP5K2B,18%
same,%Inh,PIP5K2C,92.4%
same,%Inh,PKAC-alpha,3%
same,%Inh,PKAC-beta,11%
same,%Inh,PKMYT1,0%
same,%Inh,PKN1,0%
same,%Inh,PKN2,0%
same,%Inh,PLK1,0%
same,%Inh,PLK2,0%
same,%Inh,PLK3,3%
same,%Inh,PLK4,75%
same,%Inh,PRKCD,8%
same,%Inh,PRKCE,0%
same,%Inh,PRKCH,2%
Cc1c(Cn2c(C)nn3c(=O)cc(N4CCOC(C)C4)nc23)cccc1C(F)(F)F (stereo not drawn) [GSK2344444],%Inh,PIKFYVE,46%
same,%Inh,PIM1,11%
same,%Inh,PIM2,0%
same,%Inh,PIM3,0%
same,%Inh,PIP5K1A,0%
same,%Inh,PIP5K1C,0%
same,%Inh,PIP5K2B,0%
same,%Inh,PIP5K2C,0%
same,%Inh,PKAC-alpha,4%
same,%Inh,PKAC-beta,17%
same,%Inh,PKMYT1,0%
same,%Inh,PKN1,0%
same,%Inh,PKN2,0%
same,%Inh,PLK1,0%
same,%Inh,PLK2,0%
same,%Inh,PLK3,0%
same,%Inh,PLK4,0%
same,%Inh,PRKCD,0%
same,%Inh,PRKCE,0%
same,%Inh,PRKCH,0%
CN1c2ccc(NCc3ccc(F)cc3)cc2-c2c(cnn2C)S1(=O)=O,%Inh,PIKFYVE,32%
same,%Inh,PIM1,0%
same,%Inh,PIM2,2%
same,%Inh,PIM3,0%
same,%Inh,PIP5K1A,31%
same,%Inh,PIP5K1C,31%
same,%Inh,PIP5K2B,0%
same,%Inh,PIP5K2C,3%
same,%Inh,PKAC-alpha,9%
same,%Inh,PKAC-beta,0%
same,%Inh,PKMYT1,0%
same,%Inh,PKN1,0%
same,%Inh,PKN2,0%
same,%Inh,PLK1,2%
same,%Inh,PLK2,0%
same,%Inh,PLK3,0%
same,%Inh,PLK4,0%
same,%Inh,PRKCD,0%
same,%Inh,PRKCE,23%
same,%Inh,PRKCH,0%
